Data from PubChem BioAssay (NCI).
This is part of a sample that, as a whole, favours compounds with a hit. Of some 83,000 tested, about 20% had one in any assay.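 Compound tested at a single concentration for 48 hours in 96-well plates; a percent growth value below 10 was scored as active.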 Active and inactive are the calls of the source.

Tests used:
Experiment in all cases: NCI-60 one-dose screen, 48 h (100 = growth as untreated, 0 = no growth, -100 = all killed)
Conditions in all cases: 10 µM unless noted
NCI-H23 lung = system: NCI-H23 lung
NCI-H226 lung = system: NCI-H226 lung
NCI-H322M lung = system: NCI-H322M lung
HOP-62 NSCLC = system: HOP-62 NSCLC
NCI-H460 lung = system: NCI-H460 lung
HOP-92 NSCLC = system: HOP-92 NSCLC
NCI-H522 lung = system: NCI-H522 lung
A549/ATCC NSCLC = system: A549/ATCC NSCLC
786-0 renal = system: 786-0 renal
COLO 205 colon = system: COLO 205 colon
DU-145 prostate = system: DU-145 prostate
K-562 leukemia = system: K-562 leukemia
MALME-3M melanoma = system: MALME-3M melanoma
MDA-MB-231 breast = system: MDA-MB-231 breast
SF-268 CNS = system: SF-268 CNS
SF-295 CNS = system: SF-295 CNS
SF-539 CNS = system: SF-539 CNS
UACC-257 melanoma = system: UACC-257 melanoma
M14 melanoma = system: M14 melanoma
RXF 393 renal = system: RXF 393 renal

Measured: growth

Clc1ccc(COC(Cn2ccnc2)c2ccc(Cl)cc2Cl)cc1 (centres undefined)
active: K-562 leukemia -4.49%
inactive: NCI-H23 lung 54.2% | NCI-H226 lung 70.2% | NCI-H322M lung 84.9% | HOP-62 NSCLC 75.1% | NCI-H460 lung 33.2% | HOP-92 NSCLC 26% | NCI-H522 lung 36.4% | A549/ATCC NSCLC 51.7% | 786-0 renal 68.5% | COLO 205 colon 68.8% | DU-145 prostate 71.6% | MALME-3M melanoma 42.9% | MDA-MB-231 breast 57.6% | SF-268 CNS 52.1% | SF-295 CNS 17.9% | SF-539 CNS 87.7% | UACC-257 melanoma 61.9% | M14 melanoma 58.9%

CC(C)(N)Cc1ccccc1
inactive: NCI-H23 lung 113% | NCI-H226 lung 107% | NCI-H322M lung 105% | HOP-62 NSCLC 118% | NCI-H460 lung 111% | HOP-92 NSCLC 87.8% | NCI-H522 lung 90.9% | A549/ATCC NSCLC 103% | 786-0 renal 91.3% | COLO 205 colon 116% | DU-145 prostate 115% | K-562 leukemia 92.8% | MALME-3M melanoma 112% | MDA-MB-231 breast 119% | SF-268 CNS 113% | SF-295 CNS 98.1% | SF-539 CNS 107% | UACC-257 melanoma 101% | M14 melanoma 105%

Cc1cc(NC(=O)NCc2ccc(N3C(N)=NC(N)=NC3(C)C)cc2)ccc1S(=O)(=O)F
inactive: NCI-H23 lung 29.2% | NCI-H226 lung 101% | NCI-H322M lung 54.7% | HOP-62 NSCLC 23.4% | HOP-92 NSCLC 88.9% | NCI-H522 lung 16.5% | 786-0 renal 26.2% | COLO 205 colon 29.3% | DU-145 prostate 42.7% | MALME-3M melanoma 56.9% | MDA-MB-231 breast 58.5% | SF-268 CNS 31.6% | SF-295 CNS 27.9% | SF-539 CNS 19.5% | M14 melanoma 29.5%
active: NCI-H460 lung 4.48% | A549/ATCC NSCLC -3.03%

C=CCCCCCCCCC(=O)[O-].C=CCCCCCCCCC(=O)[O-].[Zn+2]
inactive: NCI-H23 lung 96.9% | NCI-H226 lung 115% | NCI-H322M lung 103% | HOP-62 NSCLC 119% | NCI-H460 lung 106% | HOP-92 NSCLC 72.5% | NCI-H522 lung 119% | A549/ATCC NSCLC 101% | 786-0 renal 97.2% | COLO 205 colon 127% | DU-145 prostate 114% | K-562 leukemia 92% | MALME-3M melanoma 108% | SF-268 CNS 106% | SF-295 CNS 97.7% | SF-539 CNS 97.9% | UACC-257 melanoma 98.5% | M14 melanoma 107%

Cc1cc(N(CCCl)CCCl)ccc1/C=N\NC(=O)c1ccncc1
active: NCI-H226 lung -7.98%
inactive: NCI-H23 lung 87.8% | NCI-H322M lung 113% | HOP-62 NSCLC 79.4% | NCI-H460 lung 25.9% | HOP-92 NSCLC 97% | NCI-H522 lung 101% | A549/ATCC NSCLC 78.4% | 786-0 renal 82.5% | COLO 205 colon 98% | DU-145 prostate 82.4% | K-562 leukemia 85.2% | MDA-MB-231 breast 96.4% | RXF 393 renal 91.7% | SF-268 CNS 70.7% | SF-295 CNS 56.2% | SF-539 CNS 60.3% | UACC-257 melanoma 79.8% | M14 melanoma 90.4%

Cc1cc(N(CCCl)CCCl)ccc1C=Nc1cccnc1
active: NCI-H226 lung -45.2%
inactive: NCI-H23 lung 56.6% | NCI-H322M lung 108% | HOP-62 NSCLC 60.4% | NCI-H460 lung 26.5% | HOP-92 NSCLC 44.8% | NCI-H522 lung 87.3% | A549/ATCC NSCLC 67.9% | 786-0 renal 63% | COLO 205 colon 76.7% | K-562 leukemia 63.1% | MALME-3M melanoma 62% | MDA-MB-231 breast 98.4% | RXF 393 renal 59.7% | SF-268 CNS 80.4% | SF-295 CNS 36.7% | SF-539 CNS 53.5% | UACC-257 melanoma 61.8% | M14 melanoma 79.5%

ClCCN(CCCl)c1ccc(-n2cnc3c(Cl)ncnc32)cc1
active: NCI-H23 lung -69% | HOP-92 NSCLC -1.92% | NCI-H522 lung -76.9% | K-562 leukemia -2.07% | RXF 393 renal -57.2% | SF-268 CNS -11.9%
inactive: NCI-H226 lung 97.5% | NCI-H322M lung 58.7% | HOP-62 NSCLC 87% | NCI-H460 lung 47.8% | A549/ATCC NSCLC 85.2% | 786-0 renal 106% | COLO 205 colon 65.8% | DU-145 prostate 21.9% | MDA-MB-231 breast 62.9% | SF-295 CNS 87% | SF-539 CNS 115% | UACC-257 melanoma 49.7% | M14 melanoma 33.3%

COP(=S)(N1CC1)N1CC1
inactive: NCI-H23 lung 101% | NCI-H226 lung 98.6% | NCI-H322M lung 100% | HOP-62 NSCLC 94.1% | NCI-H460 lung 107% | HOP-92 NSCLC 98.6% | NCI-H522 lung 103% | A549/ATCC NSCLC 133% | 786-0 renal 105% | COLO 205 colon 106% | DU-145 prostate 123% | MALME-3M melanoma 105% | MDA-MB-231 breast 93% | RXF 393 renal 114% | SF-268 CNS 112% | SF-295 CNS 104% | SF-539 CNS 94.3% | UACC-257 melanoma 147% | M14 melanoma 99.5%

O=P(N1CC1)(N1CC1)N1CCc2ccccc21
inactive: NCI-H23 lung 103% | NCI-H226 lung 105% | NCI-H322M lung 108% | HOP-62 NSCLC 105% | NCI-H460 lung 63.3% | HOP-92 NSCLC 115% | NCI-H522 lung 109% | A549/ATCC NSCLC 101% | 786-0 renal 106% | COLO 205 colon 117% | DU-145 prostate 112% | MALME-3M melanoma 109% | MDA-MB-231 breast 104% | RXF 393 renal 109% | SF-268 CNS 103% | SF-539 CNS 105% | UACC-257 melanoma 110% | M14 melanoma 104%

O=C(N/N=C\c1ccc(N(CCCl)CCCl)cc1)c1cccc([N+](=O)[O-])c1
active: HOP-62 NSCLC -2.12%
inactive: NCI-H23 lung 87.7% | NCI-H226 lung 46.6% | NCI-H322M lung 121% | NCI-H460 lung 69.1% | HOP-92 NSCLC 92.4% | NCI-H522 lung 107% | A549/ATCC NSCLC 90.4% | 786-0 renal 96.7% | COLO 205 colon 102% | DU-145 prostate 85.9% | MALME-3M melanoma 100% | MDA-MB-231 breast 89.2% | RXF 393 renal 98.5% | SF-268 CNS 76.7% | SF-295 CNS 88.4% | SF-539 CNS 81% | UACC-257 melanoma 92.7% | M14 melanoma 110%

Nc1ccc(OCCNS(=O)(=O)c2cccc(S(=O)(=O)F)c2)c(Cl)c1
inactive: NCI-H23 lung 95.5% | NCI-H226 lung 96.5% | NCI-H322M lung 87.5% | HOP-62 NSCLC 90% | NCI-H460 lung 102% | HOP-92 NSCLC 87.5% | NCI-H522 lung 74.6% | A549/ATCC NSCLC 84.8% | 786-0 renal 88.8% | COLO 205 colon 110% | K-562 leukemia 95.1% | MALME-3M melanoma 86.2% | MDA-MB-231 breast 100% | SF-268 CNS 102% | SF-295 CNS 89.2% | SF-539 CNS 93.5% | UACC-257 melanoma 75.4% | M14 melanoma 97.3%

CCC(CC)CC1(C)CC2(C)CCOC2OO1 (centres undefined)
inactive: NCI-H23 lung 102% | NCI-H226 lung 99% | NCI-H322M lung 109% | HOP-62 NSCLC 97.9% | NCI-H460 lung 108% | HOP-92 NSCLC 96.2% | NCI-H522 lung 90.9% | A549/ATCC NSCLC 98.9% | 786-0 renal 101% | COLO 205 colon 118% | DU-145 prostate 107% | MALME-3M melanoma 112% | MDA-MB-231 breast 100% | RXF 393 renal 111% | SF-268 CNS 110% | SF-295 CNS 101% | SF-539 CNS 99.1% | UACC-257 melanoma 98% | M14 melanoma 115%

COc1cc(/C=N/C2=C(C#N)C(c3ccco3)c3c(c4cc(C)ccc4oc3=O)O2)cc(OC)c1OC (centres undefined)
inactive: NCI-H23 lung 95.1% | NCI-H226 lung 86.3% | NCI-H322M lung 100% | HOP-62 NSCLC 87.3% | NCI-H460 lung 103% | HOP-92 NSCLC 59.4% | NCI-H522 lung 40.3% | A549/ATCC NSCLC 99.5% | 786-0 renal 92.5% | COLO 205 colon 118% | DU-145 prostate 107% | MALME-3M melanoma 97.2% | MDA-MB-231 breast 95.6% | SF-268 CNS 95.2% | SF-295 CNS 92.2% | SF-539 CNS 90.8% | UACC-257 melanoma 94.2% | M14 melanoma 93.4%

N/C(=N/N=C/c1ccncc1)N[N+](=O)[O-]
inactive: NCI-H23 lung 99.5% | NCI-H226 lung 99.2% | NCI-H322M lung 99.5% | HOP-62 NSCLC 89.3% | NCI-H460 lung 112% | HOP-92 NSCLC 115% | NCI-H522 lung 101% | A549/ATCC NSCLC 98.3% | COLO 205 colon 102% | DU-145 prostate 108% | K-562 leukemia 90% | MALME-3M melanoma 96.2% | RXF 393 renal 121% | SF-268 CNS 102% | SF-295 CNS 99.5% | SF-539 CNS 94.3% | UACC-257 melanoma 102% | M14 melanoma 104%
